± gives the uncertainty stated by the source. The full ranking holds about 9,900 compounds; the median of “viability index relative to DMSO control” is about 1, and the lowest 2% start at about 0.85. For the sample, the lowest values were picked, then their nearest neighbours and some compounds at random.
Tested on: Plasmodium falciparum NF54 stage V gametocytes
Assay: viability index relative to DMSO control (fraction); higher = less gametocyte killing
Details: 2.5 µM, incubation time: 72 h
In short: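 P. falciparum NF54 stage V gametocytes (serum-free medium, 0.75% gametocytemia, 1.25% hematocrit) were exposed to compound at 2.5 µM for 72 hr at 37°C under low oxygen, then stained with MitoTracker Red CMXRos and saponin for one to two hours. Red particles of 20–70 µm2 in one field per well were counted, and the viability index is that count scaled to the plate mean of solvent-only wells.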

[1] = library set: Broad Institute DOS
[2] = library set: Broad Institute Blood Stage

| SMILES | viability index [1] | viability index [2] |
| --- | --- | --- |
| C[C@H](CO)N1C[C@H](C)[C@@H](CN(C)C(=O)Nc2ccc3c(c2)OCO3)Oc2ccc(NC(=O)Nc3ccc(C(F)(F)F)cc3)cc2CC1=O |  | 0.755 ± 0.061 |
| COc1ccc2c3c([C@@H](CO)N(Cc4nccs4)C[C@]33CCN(CC4CCCC4)CC3)n(C)c2c1 | 0.848 ± 0.029 |  |
| OC[C@@H]1[C@H](c2ccc(-c3cccnc3)cc2)[C@H]2CN(Cc3ccccn3)CCCCN12 | 0.979 ± 0.024 |  |
| COc1ccc2c3c([C@H](CO)N(C[C@]33CCN(CC3)C(=O)Nc3ccc(F)cc3F)C(=O)Nc3ccc(F)cc3)n(C)c2c1 | 1.04 ± 0.029 |  |
| O=C(N[C@H]1CC[C@@H](CCn2cc(-c3ccccc3F)nn2)O[C@H]1CO)c1ccc2c(c1)OCO2 | 1.1 ± 0.06 |  |
| COc1ccc(C(=O)Nc2ccc3c(c2)C(=O)N(C)[C@@H]2CC[C@@H](CC(=O)NCC4CC4)O[C@H]2CO3)cc1 | 0.932 ± 0.15 |  |
| CO[C@H]1CN(C)C(=O)c2cc(NC(=O)c3ccc(F)cc3)ccc2OC[C@@H](C)N(C(=O)CC2CC2)C[C@H]1C | 1.099 ± 0.004 |  |
| O=C(NC[C@@H]1[C@@H](c2ccccc2)[C@H](CO)N1Cc1ccccn1)C1CCCC1 | 1.05 ± 0.068 |  |
| Cc1ccc(S(=O)(=O)N[C@H]2CC[C@@H](CC(=O)NCc3ccncn3)O[C@@H]2CO)cc1 | 1.01 ± 0.11 |  |
| O=C(c1cccc(F)c1)N1CC(=O)N2[C@H](C1)[C@@H](c1ccc(-c3cccnc3)cc1)[C@@H]2CO |  | 0.817 ± 0.042 |
| CC(C)NC(=O)Nc1ccc2c(c1)C(=O)N(C)[C@@H]1CC[C@H](CC(=O)NCc3ccc(F)cc3)O[C@@H]1CO2 | 1.11 ± 0.047 |  |
| O=C(Cc1cccnc1)N1CC(=O)N2[C@H](C1)[C@@H](c1ccc(C#CC3CCCCC3)cc1)[C@@H]2CO | 0.985 ± 0.11 |  |
| Cc1noc(C)c1NC(=O)Nc1ccc2c(c1)C(=O)N(C)[C@H]1CC[C@H](CC(=O)Nc3ccc4c(c3)CCCC4)O[C@@H]1CO2 | 1.086 ± 0.0014 |  |
| CCC(=O)Nc1ccc2c(c1)C(=O)N(C)C[C@@H](OC)[C@H](C)CN(C(=O)Cc1cccnc1)[C@@H](C)CO2 | 1.13 ± 0.043 |  |
| COc1ccc(S(=O)(=O)Nc2cccc3c2O[C@@H](CN(C)CC2CCCCC2)[C@H](C)CN([C@H](C)CO)C3=O)cc1 | 0.958 ± 0.094 |  |
| CO[C@@H]1CN(C)C(=O)c2ccc(NC(=O)NC(C)C)cc2OC[C@@H](C)N(Cc2ccc(-c3ccccn3)cc2)C[C@H]1C | 1.03 ± 0.023 |  |
| C[C@@H]1CN([C@H](C)CO)C(=O)c2cc(NC(=O)CCC(F)(F)F)ccc2O[C@@H](C)CCCCO[C@H]1CN(C)C(=O)Nc1cccc2ccccc12 | 1.08 ± 0.036 |  |
| O=C(C[C@H]1CC[C@@H](NC(=O)Nc2ccc(C(F)(F)F)cc2)[C@H](CO)O1)NCc1cccc(F)c1 | 0.953 ± 0.14 |  |
| N#C[C@H]1N[C@H](CO)[C@@H]1c1ccc(C#Cc2ccccc2F)cc1 | 1.07 ± 0.076 |  |
| CO[C@H](CN(C)Cc1ccc2c(c1)OCO2)[C@H](C)CN(C(=O)c1ccccc1)[C@@H](C)CO | 1.067 ± 0.0074 |  |
| O=C(N[C@@H]1CC[C@H](CC(=O)N2CCOCC2)O[C@H]1CO)c1cccc(F)c1 | 1.07 ± 0.062 |  |
| COc1ccc(NC(=O)N2C[C@@]3(C2)CN([C@H](CO)c2c3c3ccc(OC)cc3n2C)C(=O)C2CCC2)cc1 |  | 0.841 ± 0.05 |
| C[C@H]1CN([C@@H](C)CO)C(=O)c2cccc(NC(=O)c3cnccn3)c2O[C@H]1CN(C)C(=O)NC1CCCCC1 | 1.01 ± 0.033 |  |

| SMILES | viability index [1] | viability index [2] |
| --- | --- | --- |
| CO[C@H]1CN(C)C(=O)c2ccc(NS(C)(=O)=O)cc2OC[C@H](C)N(CC2CC2)C[C@@H]1C | 1.03 ± 0.087 |  |
| O=C(C[C@H]1C=C[C@@H](NC(=O)c2ccncc2)[C@@H](CO)O1)NCC1CC1 | 1.08 ± 0.03 |  |
| CN(C)C(=O)c1cccc(-c2ccc([C@@H]3[C@H]4CN(C(=O)C5CCC5)CC(=O)N4[C@H]3CO)cc2)c1 | 0.9976 ± 0.0084 |  |
| COc1ccc(CNC(=O)C[C@H]2CC[C@H](NC(=O)CN(C)C)[C@@H](CO)O2)cc1 | 1.1 ± 0.008 |  |
| CC(C)NC(=O)N1Cc2cc(C(=O)NC3Cc4ccccc4C3)nc(-c3cccc(-c4cccnc4)c3)c2[C@@H]1CCO | 0.97 ± 0.052 |  |
| O=C(c1ccccc1)N1CC(=O)N2[C@H](CO)[C@@H](c3ccc(-c4ccccc4)cc3)[C@H]2C1 | 1.018 ± 0.0095 |  |
| O=C(Nc1ccc2c(c1)[C@@H]1C[C@H](CC(=O)N3CCc4ccccc4C3)O[C@@H](CO)[C@@H]1O2)c1ccc2c(c1)OCO2 | 0.991 ± 0.038 |  |
| O=C(c1ccccc1F)N1CC(=O)N2[C@H](C1)[C@@H](c1ccc(-c3cccnc3)cc1)[C@@H]2CO |  | 0.866 ± 0.049 |
| COc1ccccc1-c1ccc2c(c1)[C@H]1[C@H](CCN1S(=O)(=O)c1ccc(C)cc1)[C@@H](CO)N2 | 0.811 ± 0.098 |  |
| COCC#Cc1ccc([C@@H]2[C@@H](CO)N3CCCCN(Cc4cccnc4)C[C@@H]23)cc1 | 1.06 ± 0.14 |  |
| CN1C(=O)c2cc(NC(=O)C3CCOCC3)ccc2OC[C@@H]2O[C@H](CC(=O)NCc3ccccc3F)CC[C@H]21 | 1.04 ± 0.032 |  |
| COc1ccc(C#Cc2ccc3c(c2)O[C@@H](CN(C)C(=O)Nc2cccc(OC)c2)[C@@H](C)CN([C@@H](C)CO)S3(=O)=O)cc1 |  | 0.612 ± 0.071 |
| CC(C)NC(=O)N1Cc2cc(C(=O)NC3Cc4ccccc4C3)nc(-c3cccc(-c4cccnc4)c3)c2[C@H]1CCO | 0.764 ± 0.091 |  |
| COc1ccccc1NC(=O)Nc1ccc2c(c1)OC[C@@H](C)N(Cc1ccccc1Cl)C[C@@H](C)[C@H](OC)CN(C)C2=O |  | 0.821 ± 0.053 |
| COc1ccc2c3c([C@H](CO)N(CC4CC4)C[C@]33CCN(CC3)C(=O)NC3CCCC3)n(C)c2c1 | 0.955 ± 0.05 |  |
| CNC[C@H]1Oc2ccc(NS(=O)(=O)c3ccc(OC)cc3)cc2C(=O)N([C@H](C)CO)C[C@H]1C | 1.01 ± 0.079 |  |
| C[C@@H]1CN([C@@H](C)CO)C(=O)c2cc(/C=C/c3ccccc3)cnc2O[C@@H]1CN(C)S(=O)(=O)c1ccccc1F | 1.02 ± 0.059 |  |
| COc1ccc(S(=O)(=O)Nc2ccc3c(c2)CC(=O)N([C@H](C)CO)C[C@@H](C)[C@@H](CN(C)C(=O)Nc2c(C)noc2C)O3)cc1 | 1.101 ± 0.0069 |  |
| COc1ccccc1-c1ccc2c(c1)[C@@H]1[C@@H](CCN1C(=O)C1CCC1)[C@H](CO)N2 | 0.655 ± 0.025 |  |
| COc1ccc(S(=O)(=O)Nc2ccc3c(c2)CC(=O)N([C@@H](C)CO)C[C@H](C)[C@@H](CN(C)Cc2ccc(C(=O)Nc4ccccc4N)cc2)O3)cc1 | 0.872 ± 0.11 |  |
| OC[C@H]1[C@@H](c2ccc(-c3ccc(F)cc3)cc2)[C@@H]2CN(CCC(F)(F)F)CCCCN12 |  | 0.959 ± 0.057 |
| COc1cccc(S(=O)(=O)N(C)C[C@H]2Oc3cc(Br)ccc3S(=O)(=O)N([C@@H](C)CO)C[C@H]2C)c1 | 0.978 ± 0.026 |  |

From the supplement of paper PMC4723716
